High-throughput results as filed in PubChem BioAssay.
BCLXL inh: inhibitors of human Bcl-xL; hit rate 0.7% among 320,000; inhibition, % at 10.9 µM; Q07817; AID 2129; GST-Bcl-xL / FITC-Bim BH3 peptide fluorescence polarization;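 active = inhibition above the mean of all tested compounds plus 3 SD, cutoff set per campaign, cut at about 30% in these data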;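 also: 0% = DMSO wells and 100% = unlabeled Bim-BH3 peptide competitor; inhibitors lower millipolarization by displacing the labeled peptide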
GLD-1 TGE inh: GLD-1-TGE RNA interaction inhibition (C. elegans); purified GLD-1 + fluorescein TGE RNA, fluorescence polarization; inhibition, % at 5.96 µM; hit rate 0.44% among 320,000;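 active = percent inhibition above a per-plate cutoff, the plate mean of test compounds plus 3 SD, cut at about 30% in these data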;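 also: 0% = DMSO wells with GLD-1 and probe and 100% = wells lacking GLD-1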
C-LANA FP: KSHV C-LANA DNA binding inhibition; MBP-C-LANA/FAM-LBS DNA binding, fluorescence polarization; hit rate 0.078% among 340,000; AID 504423; inhibition, % at 9 µM;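 active = highest replicate inhibition at or above 60% at 9 µM, even if other replicates fall short; inactive = all replicates below 60% inhibition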;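 also: 0% = neutral control wells and 100% = 4 µM acridine orange control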
MEX-5 binding: C. elegans MEX-5 TCR-2 RNA binding activity; MEX-5/FITC-TCR2 RNA binding, fluorescence polarization; stronger effect = lower value; AID 1832; activity score (negative = inhibition of binding), % at 10 µM; hit rate 0.38% among 300,000;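 active = inhibition past about -25% in most replicates, and total fluorescence under double the plate's negative control median, limit read from the data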;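 also: 0% = DMSO and -100% = 5 µM competing unlabeled TCR2 RNA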
E coli Lon inh: inhibits E. coli Lon protease; hit rate 0.42% among 360,000; purified E. coli Lon protease, fluorescence polarization; AID 602123; inhibition, % at 7.94 µM; P0A9M0; in the data active = inhibition above about 13%, passing the limit was not always enough;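 also: 0% = enzyme with probe and DMSO and 100% = no enzyme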
Target sequence (P0A9M0 whole entry, looked up): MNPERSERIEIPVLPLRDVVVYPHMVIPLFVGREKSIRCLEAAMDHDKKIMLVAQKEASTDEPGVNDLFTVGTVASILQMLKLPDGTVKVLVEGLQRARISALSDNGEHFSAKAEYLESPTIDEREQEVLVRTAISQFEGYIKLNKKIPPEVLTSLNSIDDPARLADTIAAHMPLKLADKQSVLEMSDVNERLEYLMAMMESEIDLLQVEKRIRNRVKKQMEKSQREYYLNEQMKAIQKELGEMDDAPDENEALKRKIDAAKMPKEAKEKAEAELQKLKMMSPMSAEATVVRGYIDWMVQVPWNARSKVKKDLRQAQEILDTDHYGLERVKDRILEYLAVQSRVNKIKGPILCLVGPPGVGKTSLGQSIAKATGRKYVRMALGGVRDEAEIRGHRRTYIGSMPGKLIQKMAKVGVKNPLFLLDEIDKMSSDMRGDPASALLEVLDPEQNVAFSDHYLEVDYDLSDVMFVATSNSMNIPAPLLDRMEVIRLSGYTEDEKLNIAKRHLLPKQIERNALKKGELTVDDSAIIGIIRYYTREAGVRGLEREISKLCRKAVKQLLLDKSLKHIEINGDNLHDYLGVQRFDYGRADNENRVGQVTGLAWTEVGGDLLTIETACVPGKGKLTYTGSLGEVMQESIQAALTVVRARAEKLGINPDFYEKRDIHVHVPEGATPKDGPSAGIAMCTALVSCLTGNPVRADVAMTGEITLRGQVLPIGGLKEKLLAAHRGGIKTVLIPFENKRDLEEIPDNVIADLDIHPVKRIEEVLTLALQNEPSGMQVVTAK
Keap1-Nrf2 PPI: disrupts human Keap1 binding to Nrf2 peptide; Keap1 Kelch-Nrf2 peptide fluorescence polarization, 1536-well; inhibition, % at 9.4 µM; hit rate 0.15% among 340,000; in the data active = inhibition above about 12%;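 also: human Keap1 Kelch domain with fluorescein labeled Nrf2 9mer peptide probe; 0% = neutral control wells and 100% = peptide positive control; higher means more block of Keap1 binding to Nrf2 peptide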
* = called active by the depositor; i = inactive; ? = inconclusive; nt = no result given; + = active, no number. Most compounds without a hit are left out; they make up all but 1.2% or so of the library.

SMILES	BCLXL inh	GLD-1 TGE inh	C-LANA FP	MEX-5 binding	E coli Lon inh	Keap1-Nrf2 PPI
COc1cc(/C=N/Nc2nc(=O)[nH]nc2C)ccc1O	-10.7	-4.5	1.0	?	-10.1	1.3
CCOC(=O)C1(Cc2ccccc2C#N)CCCCC1=O (stereo not given)	nt	nt	-0.9	nt	-6.9	0.8
CC1(OC(=O)C2CCCC2)C(=O)C=C2C=C(c3ccsc3)N(C3CCCCC3)C=C2C1=O (stereo not given)	30.2*	24.4	0.5	-2.5	14.0	-5.1
Cc1nc(S/C(=C/c2ccc(OCc3ccc(C(=O)O)cc3)cc2)C(=O)O)n[nH]1	3.8	4.8	1.8	-68.9*	7.0	-2.3
O=C(COC(=O)Cc1n[nH]c(=O)c2ccccc12)Nc1c(Br)cc([N+](=O)[O-])cc1Br	nt	nt	0.5	nt	0.4	3.8
Cc1ccc(S(=O)(=O)NNC(=O)C(=O)NNc2ccccn2)cc1	4.7	2.1	1.4	-8.7	-1.5	-3.8
COc1cccc(NC(=O)CN(C)C(=O)CCCc2c[nH]c3ccccc23)c1	4.1	-0.2	0.4	nt	10.3	-3.5
CC(=O)Nc1ccc(S(=O)(=O)N(C)CC(=O)OC(C)C(=O)NC2(C#N)CCCCC2)cc1 (stereo not given)	nt	nt	nt	nt	-13.3	nt
O=C1C(=Cc2cccn2-c2ccc(O)cc2)C(=O)c2ccccc21	169.1*	60.8*	0.9	0.1	11.0	-2.7
c1ccc(-c2nnc(-c3ccccn3)c(-c3ccccn3)n2)nc1	10.5	3.4	nt	-7.2	4.0	nt
CC1=CC(C#N)(C#N)C(C#N)(C#N)C(c2ccccc2)N1 (stereo not given)	144.9*	118.9*	nt	-53.5*	nt	nt
N#C/C(=C\c1ccc(OCc2ccc(C(=O)O)cc2)cc1)C(=O)NCc1ccccc1	1.3	11.1	0.8	2.7	-2.3	0.5
C/C(=N/NC(=O)c1ccncc1)c1cc2ccc(O)cc2oc1=O	23.9	-73.9	74.7*	nt	i	-76.3
O=C(Nc1ccccc1C(=O)N/N=C/c1ccncc1)c1ccccc1	5.9	-0.7	-1.4	-4.0	0.1	-1.9
COc1cc(-c2cc(C(=O)Nc3c(Cl)cc(Cl)cc3Cl)c3ccccc3n2)cc(OC)c1OC	-3.4	2.1	0.0	0.2	-3.1	2.2
O=C(c1c(O)c2ccccc2oc1=O)C1CCC1	2.0	9.1	1.5	0.5	-10.8	0.6
COC(=O)/C=C1\N/C(=N/c2nc(C)c3cc(OC)ccc3n2)NC1=O	47.8*	3.7	-0.1	-0.2	-1.8	-4.0
Cc1ccc(N2C(=O)C3C(C2=O)C(C(=O)c2ccc(Cl)cc2)N2CCCC32)cc1 (stereo not given)	73.3*	46.2*	-0.6	-1.8	4.9	-6.1
Cc1ccc(NS(=O)(=O)c2cccc(C(=O)NCC(c3ccco3)N3CCCC3)c2)cc1 (stereo not given)	1.7	10.2	-1.8	nt	-16.1	-8.4
COc1cc(C(=O)NC(=S)NNC(=O)c2cnccn2)cc(OC)c1OC	5.8	5.1	1.0	-46.5*	3.4	-0.7
CCCCn1c(O)c(N=Nc2ccccn2)c2ccccc21	-4.8	2.7	-1.2	-30.8*	-19.9	1.3
N=c1c(C(=O)NCC2CCCO2)cc2c(=O)n3ccccc3nc2n1Cc1ccccc1Cl (stereo not given)	0.3	-4.8	-2.4	-45.6*	9.7	-0.7
Cc1ccccc1-c1nnc(CN2CCN(C(=O)c3ccco3)CC2)o1	0.7	-5.6	-1.8	2.2	9.5	1.0
COc1ccc(OC)c(C(=O)NC(CC(N)=O)c2ccc(N3CCN(c4ccccn4)CC3)c([N+](=O)[O-])c2)c1 (stereo not given)	4.4	5.6	1.1	-0.3	1.1	-1.5
O=S(=O)(Nc1cc2nc3ccccc3nc2n1Cc1ccccc1)c1ccc(Cl)cc1	30.1	39.6*	3.2	0.5	-104.3	-2.8
SMILES	BCLXL inh	GLD-1 TGE inh	C-LANA FP	MEX-5 binding	E coli Lon inh	Keap1-Nrf2 PPI
C=CCN1C(=O)S/C(=C\c2ccc(N3CCOCC3)cc2C)C1=O	-6.8	-38.2	3.1	-29.1*	-51.1	-9.0
CC(=O)n1c(C=Nc2ccc(Cl)cc2)c(O)c2ccccc21	80.8*	-105.2	3.1	?	-7.9	7.1
CCN(CC)c1ccc(/C=C(/C#N)c2nc3ccccc3[nH]2)c(OC(C)C)c1	-26.2	-50.8	0.5	-33.0*	-479.5	-10.2
Cc1nnc(N2C(=O)C(O)=C(C(=O)c3ccco3)C2c2ccc(F)cc2)s1 (stereo not given)	33.0*	45.0*	6.0	-27.5*	9.2	-4.2
COc1ccccc1CNC(=O)Cn1nnnc1CN(C)C(C)C	1.1	6.6	-1.3	-0.6	2.5	-2.9
N#CC1=C(N)C(C#N)(C#N)[C@H](c2cccnc2)[C@H]2CN(C(=O)OCc3ccccc3)CC=C12	7.8	8.4	3.5	-0.6	6.6	-6.2
COc1cc2c(cc1OC)CN(c1ccc(-c3ccccc3OC)nn1)CC2	54.1*	-16.3	-1.5	-2.6	11.0	-7.2
CCN(CC(=O)Nc1c(C(=O)OC)[nH]c2ccc(Cl)cc12)c1ccc2c(c1)OCO2	49.2*	0.5	1.0	0.1	8.3	0.5
COC1CCN(C(=O)CC2C(=O)NCCN2CC2CCCCC2)CC1 (stereo not given)	19.2	11.6	1.2	-0.9	5.9	-4.2
O=S(=O)(Nc1ccc(-c2cnco2)cc1)c1ccccc1	30.6*	9.8	-1.3	-1.9	-4.7	-1.1
Cc1ccc(S(=O)(=O)N2C[C@H]3C(=O)C[C@@H](c4ccccc4C)N(S(=O)(=O)c4ccc(C)cc4)[C@H]3C[C@H]2c2ccccc2)cc1	nt	nt	nt	nt	-2.9	nt
CCOC(=O)c1ccc(-c2ccc(C=O)o2)cc1	4.0	0.7	0.8	-27.1*	-10.6	1.6
NC(=O)c1cc[n+](CC2=C(C(=O)O)N3C(=O)[C@@H](NC(=O)C(c4ccccc4)S(=O)(=O)[O-])[C@H]3SC2)cc1 (stereo not given in full)	19.2	13.6	102.4*	-20.0	32.1	23.2*
COc1ccc2nc3cc(Cl)ccc3c(Nc3cc(CN4CCCC4)c(O)c(CN4CCCC4)c3)c2n1	5.0	-1.0	nt	-35.7*	4.1	nt
CC(OC(=O)c1ccc(C(C)(C)C)cc1)C(=O)NC1CCCCC1C (stereo not given)	-2.7	7.7	0.4	2.1	1.6	1.5
Nc1nnc2cc(F)ccc2n1	nt	nt	nt	nt	-11.8	nt
S=c1c2c(nc3nc[nH]n13)CCC2	-6.7	-0.6	62.8*	0.6	9.8	-2.2
O=C1CCNc2cc3ccccc3cc21	112.1*	56.7*	2.0	-5.3	6.3	-0.2
CC1Cc2nc(SCC(=O)NCC3CCCO3)n(-c3ccc(F)cc3)c(=O)c2S1 (stereo not given)	64.1*	0.0	-1.2	-1.8	5.2	0.2
Cc1ccccc1NS(=O)(=O)c1cc(C(=O)N2CCCC2)ccc1C	47.8*	-1.7	0.3	?	-3.2	-6.2
Fc1ccc(Br)cc1C1C=C(c2ccc(Br)cc2)Nc2ncnn21 (stereo not given)	10.2	6.8	5.0	0.7	3.2	-7.5
O=C(COC(=O)CCc1c[nH]c(=O)[nH]1)Nc1ccccc1	17.5	13.3	5.7	nt	24.0*	6.7
CC1(C2CC2)NC(=O)N(CC(=O)N2CCN(c3ccccc3Cl)CC2)C1=O (stereo not given)	nt	nt	0.5	nt	-1.9	2.2
CCOC(=O)/C=c1/s/c(=C/c2ccc3cc(OC)ccc3c2)c(=O)n1CC(=O)NCc1ccc2c(c1)OCO2	nt	nt	0.1	nt	-20.9	-10.4
COc1cc([N+](=O)[O-])cc(/C=N/NC(=O)CC#N)c1O	nt	nt	nt	-31.8*	nt	nt
CC(=O)Nc1ccc(S(=O)(=O)NNC(=O)C(=O)NNc2ccccn2)cc1	1.8	7.9	-0.4	-45.3*	7.1	-1.8
